TDP-43 yeast inh: inhibitors of TDP-43 toxicity in yeast; TDP-43 expressing yeast growth rescue, BacTiter-Glo, 24 h; Potency, µM (series often up to 46.1 µM), for inactives: at the top dose growth rescue (activation), actives largely listed as activators; hit rate 1.8% among 410,000; AID 652104; further: potency means the concentration at half of the fitted maximal effect; % of control where 0% means no effect; nearly all actives have a fitted effect of over 50% in size
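Cell-based yeast growth screen: TDP-43 expression induced in galactose, inoculum OD600=0.02 after raffinose pregrowth to mid-log. Read-out BacTiter-Glo luminescence at 24 hr, 30 deg C; inhibition of toxicity seen as signal increase.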
aSyn yeast inh: inhibitors of alpha-synuclein toxicity in yeast. Yeast expressing alpha-synuclein, growth rescue, BacTiter-Glo, 24 h. Potency, µM (top dose mostly 46.1 µM), inactives show at the highest dose growth rescue (activation), hits mostly activators. AID 652106. hit rate 0.14% among 370,000; further: potency means the concentration at half of the fitted maximal effect; % of control where 0% means no effect; nearly all actives have a fitted effect of over 65% in size
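Readout is rescue of growth in alpha-synuclein-expressing yeast, so inhibitors of toxicity appear as activators. Growth after 24 hr at 30 deg C in galactose medium is quantified by luminescence.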
CCT chaperon mod: changes cytosolic chaperonin activity | hit rate 0.3% among 360,000 | activity change, % (no concentration beside the values), hits read low | purified chaperonin ATPase assay, HTRF ADP detection, 30 min; in the data active means activity change below about -30%; further: on the % scale 0 is the no-effect control and ±100 the full control effect
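TRiC at 40 or 20 nM final (batch-dependent) in 30 mM Tris pH 7.4, 100 mM KCl, 5 mM MgCl2, 1 mM DTT, with compound at single 76 uM and 10 uM ATP, 30 min at 37 deg C. ADP detected by HTRF Transcreener, 665/615 ratio.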
FUS yeast rescue: suppressors of FUS proteinopathy in yeast; S. cerevisiae FUS-expressing, growth rescue, OD600, 24 h; Potency, µM (highest dose often 76.6 µM), hits mostly activators; hit rate 0.24% among 390,000; AID 1347120;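 further: potency means the concentration at half of the fitted maximal effect; plate controls were DMSO vehicle for no effect and reference control for full effect; nearly all actives have a fitted effect of over 55% in size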
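FUS-expressing yeast, raffinose-pregrown, induced in 2% galactose minimal medium at OD 0.005; compounds in a dilution series, 24hr at 30C. Growth restoration read as absorbance at 600 nm. CP55940 positive control, DMSO negative.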
Abeta yeast res: A-beta toxicity reversal in yeast | Potency, µM (series often up to 46.1 µM), usual class: activators | hit rate 0.063% among 410,000 | yeast expressing A-beta42, growth rescue, OD600, 48 h; response scale: 0% DMSO, 100% iron-clioquinol control; further: potency means the concentration at half of the fitted maximal effect; nearly all actives have a fitted effect of over 55% in size
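Growth rescue measured by 600 nm absorbance after 48 h yeast culture at 30 C with compound. Values normalized between DMSO and an equimolar ferric chloride plus clioquinol control.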
MmCpn inh: M. maripaludis TRiC chaperonin inhibition; purified Mm-Cpn ATPase, ADP Transcreener TR-FRET; hit rate 0.031% among 330,000; Potency, µM (titrated, usually from 76.9 µM), without a hit: at the top dose activity, negative = inhibition, most hits filed as inhibitors; further: potency means the concentration at half of the fitted maximal effect; on the % scale 0 is the no-effect control and ±100 the full control effect; nearly all actives have a fitted effect of over 80% in size
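Measured: ADP formation by purified Mm-CPN. Conditions: 25 nM protein, 10 uM ATP, Tris pH 7.4 with Mg2+, K+ and DTT, 37°C for 30 min. Detection: Transcreener HTRF after 30 min at room temperature.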
* hit, by the source's call; [ ] = dose if it differs, or a comment. Compounds with a hit are over-represented: about 2.3% of the library has one in this group of screens. Unless noted, the call rests on the fitted dose curve; in most records, active means well fitted curve in the direction sought with a large enough effect; inconclusive means small, poorly fitted or top-dose-only effect, or another doubt; inactive means no such curve, though single readings can be large; an effect the other way counts as inactive or inconclusive.

COc1ccc(-c2oc3ccccc3c2C(=O)OCc2ccc(O)cc2)cc1 was read as TDP-43 yeast inh -4%, aSyn yeast inh 9%, CCT chaperon mod 0, FUS yeast rescue inactive, Abeta yeast res inactive and MmCpn inh -2%.
Screening Cc1ccccc1NS(=O)(=O)c1ccc(Br)s1 returned TDP-43 yeast inh inconclusive, FUS yeast rescue inactive and Abeta yeast res inactive.
Screening COc1cc(-c2cc(=O)c3c(O)c(OC)c(OC)c(OC)c3o2)cc(OC)c1OC returned TDP-43 yeast inh 6%, aSyn yeast inh 25µM*, CCT chaperon mod -4, FUS yeast rescue inactive, Abeta yeast res inactive and MmCpn inh 0%.
For Cc1c([N+](=O)[O-])cnc(Sc2ccccc2)c1[N+](=O)[O-] the results were TDP-43 yeast inh 22µM*, aSyn yeast inh -24%, CCT chaperon mod 2, FUS yeast rescue inactive and Abeta yeast res inactive.
`O=C(NC(=S)N1CCN(c2nc(-c3ccccc3)cs2)CC1)c1cncc(Br)c1` gave TDP-43 yeast inh 16µM*, aSyn yeast inh inconclusive, CCT chaperon mod 2, FUS yeast rescue inactive, Abeta yeast res inconclusive and MmCpn inh -7%.
Screening Cc1c(CC(=O)N2CCC(C(=O)O)CC2)c(=O)oc2cc3c(cc12)CCC1(CCCCC1)O3 returned TDP-43 yeast inh 7%, aSyn yeast inh -2%, CCT chaperon mod -1, FUS yeast rescue inactive, Abeta yeast res inactive and MmCpn inh -4%.
Screening O=C(O)/C=C/c1ccccc1Oc1ccccc1 returned TDP-43 yeast inh 18µM*, aSyn yeast inh 30%, CCT chaperon mod -1, FUS yeast rescue inactive, Abeta yeast res inactive and MmCpn inh 0%.
For CCOC(=O)c1cnc2ccc(OCC)cc2c1NCCc1ccc(OC)c(OC)c1 the results were TDP-43 yeast inh 15%, FUS yeast rescue inactive and Abeta yeast res inactive.
Screening CCN(Cc1ccccc1)C(=O)c1cnn(-c2ccc(F)cc2)c1-n1cccc1 returned TDP-43 yeast inh 35µM*, aSyn yeast inh 8%, FUS yeast rescue inactive and Abeta yeast res inactive.
COc1ccc(N2CCN(C(=O)CSc3nnc4c(C)cc5ccc(C)c(C)c5n34)CC2)cc1 was read as TDP-43 yeast inh 14µM*, aSyn yeast inh -1%, CCT chaperon mod -2, FUS yeast rescue inconclusive, Abeta yeast res inactive and MmCpn inh -3%.
CC1CCN(CCCNC(=O)c2cc(Sc3ccc(F)cc3)nc3ccccc23)CC1 was read as TDP-43 yeast inh 18%, FUS yeast rescue inactive and Abeta yeast res inactive.
`COc1ccc(C(=O)Nc2cc(Cl)c(Br)cc2C(=O)O)cc1` gave FUS yeast rescue inactive.
`CCN(C(=O)[C@@H](C1CC1)[C@@H](O)c1ccc(C(C)=O)cc1)c1ccccc1` gave FUS yeast rescue inactive.
`CCCCCCCC(=O)N/N=C/c1ccc([N+](=O)[O-])o1` gave TDP-43 yeast inh 20µM*, aSyn yeast inh 4%, CCT chaperon mod 1, FUS yeast rescue inactive, Abeta yeast res inactive and MmCpn inh 1%.
CCOc1ccc(C(=O)NCC(=O)OCc2c(F)cccc2Cl)cc1 was read as TDP-43 yeast inh 22µM*, aSyn yeast inh 1%, CCT chaperon mod 0, Abeta yeast res inactive and MmCpn inh 2%.
For O=C(Nc1ccccc1N1CCN(C(=O)c2ccccc2)CC1)c1cc(Br)ccc1Cl the results were TDP-43 yeast inh inconclusive, aSyn yeast inh 14%, CCT chaperon mod -2, FUS yeast rescue 25µM*, Abeta yeast res inactive and MmCpn inh -2%.
`O=C(c1cccc(Cl)c1)N1c2nc(-c3ccco3)nn2C2(CCCCC2)[C@@H]2CCCC[C@@H]21` gave TDP-43 yeast inh 8%, FUS yeast rescue inactive and Abeta yeast res inactive.
Screening Cc1ccccc1NS(=O)(=O)c1ccc2[nH]cc(C(=O)N3CCCC3)c(=O)c2c1 returned TDP-43 yeast inh -9%, FUS yeast rescue inactive and Abeta yeast res inactive.
`Cc1cccc(N2CCN(C(=O)c3ccc4ncsc4c3)CC2)c1C` gave TDP-43 yeast inh 11µM*, aSyn yeast inh 22%, CCT chaperon mod -2, FUS yeast rescue inactive, Abeta yeast res inactive and MmCpn inh -9%.
O=C1CC(c2ccc(Cl)cc2)CC(=O)C1CS(=O)(=O)c1ccccc1 (configuration not stated) was read as TDP-43 yeast inh 19%, aSyn yeast inh 13%, CCT chaperon mod -3, FUS yeast rescue inconclusive, Abeta yeast res inactive and MmCpn inh -3%.
`Clc1ccc(-c2noc3ncnc(NCCc4ccccc4)c23)cc1` gave TDP-43 yeast inh 18µM*, aSyn yeast inh -2%, FUS yeast rescue inactive and Abeta yeast res inactive.
For Cc1nn(-c2ccccc2)c(Cl)c1CN(C(=O)CCl)c1ccc(Cl)cc1 the results were TDP-43 yeast inh 20µM*, aSyn yeast inh -35%, CCT chaperon mod 1, Abeta yeast res inactive and MmCpn inh -1%.
For CC(C)(C)c1ccc(Oc2ccc(N)cn2)cc1 the results were TDP-43 yeast inh 20µM*, aSyn yeast inh 28%, CCT chaperon mod 2, FUS yeast rescue inactive, Abeta yeast res inconclusive and MmCpn inh -1%.
For Cc1cccc(NC(=O)c2cccc(S(=O)(=O)N(C)C3CCCCC3)c2)n1 the results were TDP-43 yeast inh 20µM*, aSyn yeast inh 11%, CCT chaperon mod -1, FUS yeast rescue inactive and Abeta yeast res inactive.
`COc1ccc(C2=NS(=O)(=O)N(C)C(C(=O)N3CCC(C)CC3)=C2)cc1` gave TDP-43 yeast inh 6%, aSyn yeast inh -3%, CCT chaperon mod 0, FUS yeast rescue inactive, Abeta yeast res inactive and MmCpn inh 0%.
Screening Cc1cccc(OCc2nc(C#N)c(NCc3ccccc3Cl)o2)c1 returned TDP-43 yeast inh 28µM*, FUS yeast rescue inactive and Abeta yeast res inactive.
O=C(CNCc1ccccn1)N1CCc2ccccc2C1 was read as TDP-43 yeast inh -22%, aSyn yeast inh -2%, CCT chaperon mod -44*, FUS yeast rescue inactive, Abeta yeast res inactive and MmCpn inh -1%.
`Cc1ccc(Cn2c(C)c3cnn(CC(=O)N4CCN(c5ccc(F)cc5)CC4)c(=O)c3c2C)cc1` gave TDP-43 yeast inh 16µM*, FUS yeast rescue inconclusive and Abeta yeast res inactive.
COc1ccc(CCN2CC(C(=O)NCc3cccc4[nH]ccc34)CCC2=O)cc1 (configuration not stated) was read as TDP-43 yeast inh 4%, aSyn yeast inh 0%, CCT chaperon mod -1, FUS yeast rescue inactive, Abeta yeast res inactive and MmCpn inh -1%.
For CN1C(c2ccccc2)CC2CN(c3ccccc3)C(=O)C21 (configuration not stated) the results were FUS yeast rescue inactive.
For COc1ccccc1N1CCN(C(=O)C2CCCN(c3ncnc4c3nc3n4CCCCC3)C2)CC1 (configuration not stated) the results were TDP-43 yeast inh 23%, aSyn yeast inh -1%, CCT chaperon mod 0, FUS yeast rescue inactive, Abeta yeast res inactive and MmCpn inh 0%.
